Measured values as given in PubChem BioAssay (NCATS).
Results filed as inconclusive are left out. A call without a number means that no potency is given here. Calls of active or inactive are those of the source. Calls come from the whole dose curve.
Potency is the fitted concentration of half-maximal effect.

Experiment: Validation screen for inhibitors of Lassa infection (AID 463096)
Details: Lassa virus infection, cell-based; series mostly up to 46.1 µM
For `COc1ccc2c(c1)c(CC(=O)O)c(C)n2C(=O)c1ccc(Cl)cc1`, the Potency was “inactive”. For `CCCOc1ccccc1-c1nc2n[nH]nc2c(=O)[nH]1`, the Potency was “inactive”. With `Cc1[nH]c(=O)c(C#N)cc1-c1ccc2nccn2c1` the Potency was “inactive”. In the case of `C[C@]12CCC(=O)C=C1CC[C@@H]1[C@@H]2C(=O)C[C@@]2(C)[C@H]1CC[C@]2(O)C(=O)CO`, the Potency is reported as “inactive”. For `CC[C@H]1CN2CCc3cc(OC)c(OC)cc3[C@@H]2C[C@@H]1C[C@H]1NCCc2cc(OC)c(OC)cc21`, the Potency was 0.158 µM (active). In the case of `O=C(c1ccc(F)cc1)C1CCN(CCn2c(=O)[nH]c3ccccc3c2=O)CC1`, the Potency is reported as “inactive”. With `Brc1c(NC2=NCCN2)ccc2nccnc12` the Potency was “inactive”. In the case of `O=C(O)CN(CCOCCOCCN(CC(=O)O)CC(=O)O)CC(=O)O`, the Potency is reported as “inactive”. With `CCN(CC)CC(=O)Nc1c(C)cccc1C` the Potency was “inactive”. With `C[N+](C)(C)CCOC(=O)CCC(=O)OCC[N+](C)(C)C` the Potency was “inactive”. In the case of `CN(C)CCCN1c2ccccc2Sc2ccccc21`, the Potency is reported as “inactive”. In the case of `CCn1ccnc1CC1COc2ccccc2O1` (stereo not drawn), the Potency is reported as “inactive”. With `COc1cc2c(cc1OC)-c1cc(=Nc3c(C)cc(C)cc3C)n(C)c(=O)n1CC2` the Potency was “inactive”. In the case of `CN(C)CCN(Cc1cccs1)c1ccccn1`, the Potency is reported as “inactive”. With `O=C(O)CCc1nc(-c2ccccc2)c(-c2ccccc2)o1` the Potency was “inactive”. For `C=Cc1c(C)c2cc3[nH]c(cc4nc(cc5nc(cc1[nH]2)C(C)=C5CCC(=O)O)C(CCC(=O)O)=C4C)c(C)c3C=C`, the Potency was “inactive”. In the case of `CC(=O)OCC1=C(C(=O)O)N2C(=O)[C@@H](NC(=O)CSc3ccncc3)[C@H]2SC1`, the Potency is reported as “inactive”. For `Cc1cc(C(C)(C)C)cc(C)c1CC1=NCCN1`, the Potency was “inactive”.
